The supplement of paper PMC11732987, “Enantioselective OTUD7B fragment discovery through chemoproteomics screening and high-throughput optimisation” (Communications Chemistry, 2025)

Columns and labels:
Assay in all cases: log2 ratio of Biotin-Ahx-Ub-VS probe labelling (fragment/DMSO); higher = less target engagement (more negative = stronger competition), active = hit call of the paper (q ≤ 0.05, log2 ratio ≤ -1)
Conditions in all cases: compound concentration: 200 uM; treatment time: 3 h
USP19 = biological target: T1, USP19 (UniProt O94966)
T1 sequence (whole entry): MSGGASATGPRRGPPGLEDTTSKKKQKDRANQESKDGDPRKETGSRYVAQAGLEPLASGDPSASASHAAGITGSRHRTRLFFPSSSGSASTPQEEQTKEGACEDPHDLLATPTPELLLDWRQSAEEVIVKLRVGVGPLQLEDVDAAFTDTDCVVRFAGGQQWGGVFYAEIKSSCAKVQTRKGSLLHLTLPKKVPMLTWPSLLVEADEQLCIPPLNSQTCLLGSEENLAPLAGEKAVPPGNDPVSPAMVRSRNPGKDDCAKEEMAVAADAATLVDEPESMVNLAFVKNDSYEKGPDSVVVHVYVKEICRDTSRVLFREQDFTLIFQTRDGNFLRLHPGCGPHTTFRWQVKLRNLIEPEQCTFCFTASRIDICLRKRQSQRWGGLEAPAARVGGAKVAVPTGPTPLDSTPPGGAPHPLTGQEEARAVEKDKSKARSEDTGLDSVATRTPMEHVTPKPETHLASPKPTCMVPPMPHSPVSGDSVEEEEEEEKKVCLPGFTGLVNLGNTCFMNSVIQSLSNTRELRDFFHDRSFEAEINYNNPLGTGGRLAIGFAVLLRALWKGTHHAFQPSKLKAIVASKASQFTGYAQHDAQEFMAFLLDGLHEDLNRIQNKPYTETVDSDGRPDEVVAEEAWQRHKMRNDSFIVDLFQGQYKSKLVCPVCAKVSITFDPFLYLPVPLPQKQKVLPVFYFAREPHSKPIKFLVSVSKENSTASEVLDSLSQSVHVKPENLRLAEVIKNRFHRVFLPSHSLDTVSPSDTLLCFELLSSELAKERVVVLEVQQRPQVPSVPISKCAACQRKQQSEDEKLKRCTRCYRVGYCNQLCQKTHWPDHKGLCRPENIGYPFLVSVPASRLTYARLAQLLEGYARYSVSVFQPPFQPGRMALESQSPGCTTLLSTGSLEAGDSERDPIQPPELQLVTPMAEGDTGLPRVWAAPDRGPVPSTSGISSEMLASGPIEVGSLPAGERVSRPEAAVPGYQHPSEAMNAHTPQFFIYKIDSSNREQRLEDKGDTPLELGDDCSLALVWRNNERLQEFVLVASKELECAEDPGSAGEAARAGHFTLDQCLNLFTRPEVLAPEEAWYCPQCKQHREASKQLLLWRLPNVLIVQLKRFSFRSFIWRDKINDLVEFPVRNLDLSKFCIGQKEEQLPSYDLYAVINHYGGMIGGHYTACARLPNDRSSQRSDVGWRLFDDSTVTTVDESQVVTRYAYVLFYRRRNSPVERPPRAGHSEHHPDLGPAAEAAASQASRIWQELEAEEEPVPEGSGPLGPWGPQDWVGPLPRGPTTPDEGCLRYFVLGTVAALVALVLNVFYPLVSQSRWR
Outline: (§1)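 HEK293T lysate, 495 µg per sample in Tris/CHAPS/IGEPAL buffer with protease inhibitors, was treated in triplicate with fragment at 200 µM or vehicle for 3 h and then with Biotin-Ahx-Ub-VS at 0.5 µM final for 1 h. Labelled DUBs were NeutrAvidin-enriched, digested with LysC and trypsin, and run by diaPASEF LC-MS/MS. Spectronaut label-free quantities were global-median-normalised, and values are average log2 fragment/vehicle ratios by unpaired t-test on proteins with ≥2 unique peptides.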

USP22 = biological target: T2, USP22 (UniProt Q9UPT9)
T2 sequence (whole entry): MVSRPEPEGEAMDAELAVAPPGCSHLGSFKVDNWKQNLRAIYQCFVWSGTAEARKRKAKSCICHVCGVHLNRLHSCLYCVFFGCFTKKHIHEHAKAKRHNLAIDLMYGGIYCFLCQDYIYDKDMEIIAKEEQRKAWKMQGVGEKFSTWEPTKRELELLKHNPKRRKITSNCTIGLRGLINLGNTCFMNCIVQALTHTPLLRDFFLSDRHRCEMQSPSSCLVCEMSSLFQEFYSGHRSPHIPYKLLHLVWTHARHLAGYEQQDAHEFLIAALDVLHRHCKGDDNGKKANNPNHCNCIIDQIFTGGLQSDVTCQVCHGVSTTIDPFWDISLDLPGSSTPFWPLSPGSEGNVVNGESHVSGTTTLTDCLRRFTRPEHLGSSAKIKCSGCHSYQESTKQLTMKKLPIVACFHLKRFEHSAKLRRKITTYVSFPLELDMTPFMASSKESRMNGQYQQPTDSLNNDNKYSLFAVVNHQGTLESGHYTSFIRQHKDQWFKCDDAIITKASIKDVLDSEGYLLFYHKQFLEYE
Outline: as §1

USP24 = USP24 (UniProt Q9UPU5)
Outline: as §1

USP25 = biological target: T3, USP25 (UniProt Q9UHP3)
T3 sequence (whole entry): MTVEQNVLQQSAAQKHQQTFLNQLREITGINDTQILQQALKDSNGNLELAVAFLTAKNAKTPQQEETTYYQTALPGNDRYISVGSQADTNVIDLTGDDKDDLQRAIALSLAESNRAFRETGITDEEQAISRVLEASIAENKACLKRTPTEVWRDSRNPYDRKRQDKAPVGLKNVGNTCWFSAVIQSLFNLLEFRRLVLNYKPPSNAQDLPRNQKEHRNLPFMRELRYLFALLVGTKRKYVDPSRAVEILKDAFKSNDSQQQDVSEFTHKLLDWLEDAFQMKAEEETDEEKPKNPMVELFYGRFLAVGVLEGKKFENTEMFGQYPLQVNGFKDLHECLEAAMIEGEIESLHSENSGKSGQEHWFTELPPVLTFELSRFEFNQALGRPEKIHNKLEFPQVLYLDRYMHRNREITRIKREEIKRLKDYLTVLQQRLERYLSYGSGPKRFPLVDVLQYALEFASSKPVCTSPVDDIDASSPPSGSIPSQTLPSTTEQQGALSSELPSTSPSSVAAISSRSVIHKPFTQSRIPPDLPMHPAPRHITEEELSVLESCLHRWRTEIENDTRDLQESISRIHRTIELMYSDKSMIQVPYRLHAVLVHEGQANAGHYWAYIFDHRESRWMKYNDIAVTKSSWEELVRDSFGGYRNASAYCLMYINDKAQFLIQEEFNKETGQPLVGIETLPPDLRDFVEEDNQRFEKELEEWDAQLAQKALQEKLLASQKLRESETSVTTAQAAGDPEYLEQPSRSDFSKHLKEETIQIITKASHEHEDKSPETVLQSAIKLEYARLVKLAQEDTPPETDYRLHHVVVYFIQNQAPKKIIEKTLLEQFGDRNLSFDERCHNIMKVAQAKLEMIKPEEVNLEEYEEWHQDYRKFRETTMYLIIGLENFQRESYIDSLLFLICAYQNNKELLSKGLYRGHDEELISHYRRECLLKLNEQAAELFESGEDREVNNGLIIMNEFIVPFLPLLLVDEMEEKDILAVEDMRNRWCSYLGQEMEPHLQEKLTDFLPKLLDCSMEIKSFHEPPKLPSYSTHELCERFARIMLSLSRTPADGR
Outline: as §1

USP28 = biological target: T4, USP28 (UniProt Q96RU2)
T4 sequence (whole entry): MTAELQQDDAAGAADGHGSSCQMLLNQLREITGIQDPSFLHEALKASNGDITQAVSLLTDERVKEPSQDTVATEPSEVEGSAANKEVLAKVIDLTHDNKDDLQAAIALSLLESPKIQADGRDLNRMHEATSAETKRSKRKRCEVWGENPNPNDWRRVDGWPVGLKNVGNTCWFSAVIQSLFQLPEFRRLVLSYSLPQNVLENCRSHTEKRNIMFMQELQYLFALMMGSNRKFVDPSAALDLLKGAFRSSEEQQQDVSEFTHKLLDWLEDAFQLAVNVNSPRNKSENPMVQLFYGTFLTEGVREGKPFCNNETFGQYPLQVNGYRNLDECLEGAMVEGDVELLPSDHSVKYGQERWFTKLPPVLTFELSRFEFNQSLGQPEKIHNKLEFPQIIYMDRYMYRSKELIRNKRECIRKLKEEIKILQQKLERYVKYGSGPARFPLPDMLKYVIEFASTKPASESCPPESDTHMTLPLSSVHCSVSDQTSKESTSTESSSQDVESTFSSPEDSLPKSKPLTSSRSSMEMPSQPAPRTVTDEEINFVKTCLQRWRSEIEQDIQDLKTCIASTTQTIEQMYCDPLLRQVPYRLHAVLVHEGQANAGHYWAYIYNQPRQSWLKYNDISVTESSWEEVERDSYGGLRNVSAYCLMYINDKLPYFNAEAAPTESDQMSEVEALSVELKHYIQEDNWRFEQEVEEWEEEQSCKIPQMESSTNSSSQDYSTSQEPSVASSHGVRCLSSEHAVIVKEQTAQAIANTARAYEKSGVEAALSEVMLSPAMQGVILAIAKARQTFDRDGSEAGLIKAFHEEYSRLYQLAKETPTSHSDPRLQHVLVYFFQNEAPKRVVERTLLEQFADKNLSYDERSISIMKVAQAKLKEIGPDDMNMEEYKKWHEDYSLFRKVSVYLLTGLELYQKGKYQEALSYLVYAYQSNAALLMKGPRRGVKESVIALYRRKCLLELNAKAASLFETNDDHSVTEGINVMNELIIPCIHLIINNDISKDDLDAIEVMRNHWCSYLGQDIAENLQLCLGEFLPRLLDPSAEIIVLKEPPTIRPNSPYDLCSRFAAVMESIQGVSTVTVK
Outline: as §1

Measured: log2 ratio of Biotin-Ahx-Ub-VS probe labelling

USP24, sequence (Q9UPU5 whole entry): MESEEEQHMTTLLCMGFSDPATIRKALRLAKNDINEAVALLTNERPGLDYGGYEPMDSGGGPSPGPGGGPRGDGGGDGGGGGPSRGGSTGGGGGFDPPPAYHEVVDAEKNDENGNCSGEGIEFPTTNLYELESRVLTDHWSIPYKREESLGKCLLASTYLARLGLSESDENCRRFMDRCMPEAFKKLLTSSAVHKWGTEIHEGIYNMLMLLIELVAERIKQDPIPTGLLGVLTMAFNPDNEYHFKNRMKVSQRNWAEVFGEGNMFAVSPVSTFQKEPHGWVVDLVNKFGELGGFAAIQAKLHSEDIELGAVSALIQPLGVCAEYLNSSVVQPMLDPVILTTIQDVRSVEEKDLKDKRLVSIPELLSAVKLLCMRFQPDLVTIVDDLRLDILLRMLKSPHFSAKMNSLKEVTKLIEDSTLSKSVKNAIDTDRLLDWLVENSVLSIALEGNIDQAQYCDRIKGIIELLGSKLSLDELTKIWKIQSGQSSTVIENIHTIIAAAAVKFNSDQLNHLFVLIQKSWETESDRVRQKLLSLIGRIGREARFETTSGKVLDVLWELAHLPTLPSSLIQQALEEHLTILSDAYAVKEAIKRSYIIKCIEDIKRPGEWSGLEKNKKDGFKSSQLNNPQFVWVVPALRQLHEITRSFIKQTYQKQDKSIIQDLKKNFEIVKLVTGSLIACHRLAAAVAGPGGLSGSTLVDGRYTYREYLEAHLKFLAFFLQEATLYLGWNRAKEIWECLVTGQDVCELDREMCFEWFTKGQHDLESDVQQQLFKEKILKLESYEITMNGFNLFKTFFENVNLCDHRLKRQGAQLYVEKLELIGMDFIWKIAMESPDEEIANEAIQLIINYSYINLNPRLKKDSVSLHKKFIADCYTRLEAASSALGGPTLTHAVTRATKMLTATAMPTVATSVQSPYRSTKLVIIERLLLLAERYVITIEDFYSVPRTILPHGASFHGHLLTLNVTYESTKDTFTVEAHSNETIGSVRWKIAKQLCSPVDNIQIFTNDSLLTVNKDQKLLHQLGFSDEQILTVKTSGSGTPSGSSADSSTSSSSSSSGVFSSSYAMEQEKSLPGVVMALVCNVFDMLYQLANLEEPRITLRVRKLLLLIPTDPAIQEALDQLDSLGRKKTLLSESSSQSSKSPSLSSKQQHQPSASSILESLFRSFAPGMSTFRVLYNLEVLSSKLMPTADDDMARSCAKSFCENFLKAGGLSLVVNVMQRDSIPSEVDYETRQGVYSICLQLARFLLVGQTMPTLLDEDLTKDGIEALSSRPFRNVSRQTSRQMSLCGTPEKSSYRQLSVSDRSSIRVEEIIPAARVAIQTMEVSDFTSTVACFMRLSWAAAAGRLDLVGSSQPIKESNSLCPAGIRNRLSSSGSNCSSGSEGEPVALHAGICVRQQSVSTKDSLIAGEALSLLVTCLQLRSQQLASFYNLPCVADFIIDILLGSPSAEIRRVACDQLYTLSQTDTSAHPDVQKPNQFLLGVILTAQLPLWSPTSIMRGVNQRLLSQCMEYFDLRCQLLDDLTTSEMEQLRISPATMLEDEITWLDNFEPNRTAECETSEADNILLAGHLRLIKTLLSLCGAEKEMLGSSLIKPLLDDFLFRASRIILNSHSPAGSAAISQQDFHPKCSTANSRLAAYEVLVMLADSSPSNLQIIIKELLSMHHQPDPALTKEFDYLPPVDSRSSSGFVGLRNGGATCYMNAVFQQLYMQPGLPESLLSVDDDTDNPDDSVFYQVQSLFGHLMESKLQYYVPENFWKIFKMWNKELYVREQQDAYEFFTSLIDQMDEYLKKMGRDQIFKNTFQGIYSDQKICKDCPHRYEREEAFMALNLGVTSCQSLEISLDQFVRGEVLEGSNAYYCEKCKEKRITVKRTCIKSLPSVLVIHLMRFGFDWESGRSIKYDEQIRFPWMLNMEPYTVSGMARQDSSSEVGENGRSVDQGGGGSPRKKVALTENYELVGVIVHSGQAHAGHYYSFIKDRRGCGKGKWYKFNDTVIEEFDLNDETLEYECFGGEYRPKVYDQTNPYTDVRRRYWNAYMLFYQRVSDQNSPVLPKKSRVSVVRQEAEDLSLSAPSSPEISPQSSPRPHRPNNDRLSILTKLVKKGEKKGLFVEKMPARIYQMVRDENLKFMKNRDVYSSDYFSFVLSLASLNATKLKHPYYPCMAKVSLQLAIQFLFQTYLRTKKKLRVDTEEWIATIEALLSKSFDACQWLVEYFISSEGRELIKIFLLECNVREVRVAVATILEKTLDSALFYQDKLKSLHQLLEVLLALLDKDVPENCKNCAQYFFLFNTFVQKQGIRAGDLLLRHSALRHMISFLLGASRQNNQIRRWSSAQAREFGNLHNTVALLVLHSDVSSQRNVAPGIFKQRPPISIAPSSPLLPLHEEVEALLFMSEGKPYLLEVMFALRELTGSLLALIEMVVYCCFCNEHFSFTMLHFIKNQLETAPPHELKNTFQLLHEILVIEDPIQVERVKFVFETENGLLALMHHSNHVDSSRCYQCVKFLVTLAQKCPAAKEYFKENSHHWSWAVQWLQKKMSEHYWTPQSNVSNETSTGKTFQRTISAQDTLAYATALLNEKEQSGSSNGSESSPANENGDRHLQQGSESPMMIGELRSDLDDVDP

CNC(=O)Cn1cc(NC(=O)CCl)cn1
inactive: USP19 -0.0937 | USP22 -0.0499 | USP24 -0.146 | USP25 -0.172 | USP28 -0.486
